Assay outcomes: PubChem, National Center for Advancing Translational Sciences (NCATS)
The list is not random: actives were taken first. Their share in the collection is about 11%.
AMA1 RON2 block: inhibitors of Plasmodium falciparum AMA1-RON2 interaction. AlphaScreen AMA1-biotinylated RON2 peptide binding. Potency, µM (series often up to 58.2 µM), for the others: top-dose activity change, negative = inhibition, usual class: inhibitors. 360,000 tested, 0.2% active. AID 720542;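 also: 0% = vehicle wells and -100% = peptide control; nearly all actives have a fitted effect of over 45% in size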
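AMA1 (3D7) with his tag at 25 nM final met compounds first, then biotinylated RON2 peptide at 25 nM; detection used donor plus acceptor beads, 10 µg/mL apiece, read by AlphaScreen after 30 min at room temperature.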
Pf growth 48h: P. falciparum growth inhibition at 48 hours (one generation). P. falciparum luciferase growth in erythrocytes, 48 h. Potency, µM (doses to about 28.7 µM), without a hit: at the top dose activity change, negative = inhibition, hits mostly inhibitors. 310,000 tested, 5.9% active
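Cell-based growth assay: transgenic P. falciparum expressing firefly luciferase, cultured in red cells within RPMI 1640 containing 0.5% w/v Albumax, 24 mM bicarbonate and gentamycin. A drop in luciferase activity indicates inhibition.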
AmpC detergent: blocks E. coli AmpC beta-lactamase in detergent assay; P00811; AmpC hydrolysis of nitrocefin, absorbance 480 nm, 0.01% Triton; Potency, µM (top dose mostly 114 µM), without a hit: at the top dose activity change, negative = inhibition, most hits filed as inhibitors; 370,000 tested, 0.041% active;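 also: 0% = no-compound wells and -100% = no-enzyme wells; nearly all actives have a fitted effect of over 25% in size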
Target sequence (P00811 whole entry, looked up): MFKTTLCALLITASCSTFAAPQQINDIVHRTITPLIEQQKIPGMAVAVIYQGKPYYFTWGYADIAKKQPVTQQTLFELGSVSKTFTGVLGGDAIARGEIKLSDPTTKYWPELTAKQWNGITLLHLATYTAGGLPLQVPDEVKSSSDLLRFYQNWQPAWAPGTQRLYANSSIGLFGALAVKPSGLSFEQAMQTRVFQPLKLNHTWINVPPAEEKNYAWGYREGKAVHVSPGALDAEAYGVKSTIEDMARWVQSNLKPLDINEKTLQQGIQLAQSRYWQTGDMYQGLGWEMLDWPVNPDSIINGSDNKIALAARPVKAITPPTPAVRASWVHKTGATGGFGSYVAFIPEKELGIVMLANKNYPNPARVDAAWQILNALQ
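20 mM phosphate pH 7.0 + 0.01% (detergent screen) or 0.0001% Triton X-100; 5.3 nM AmpC reagent; cpd preinc 15 min RT; nitrocefin (800 uM stock) to start; A480 q20 s × 4 min; Activity was normalised to no-enzyme and no-compound control wells.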
AmpC no deterg: AmpC beta-lactamase inhibition without detergent | AmpC nitrocefin hydrolysis, absorbance 480 nm, 0.0001% Triton | Potency, µM (top dose mostly 57.1 µM), for the others: at the highest dose activity change, negative = inhibition, hits mostly inhibitors | 330,000 tested, 0.52% active | AID 485341;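 also: plate controls were no compound for no effect and no enzyme for full effect; nearly all actives have a fitted effect of over 20% in size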
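20 mM phosphate pH 7.0 + 0.01% (detergent screen) or 0.0001% Triton X-100; 5.3 nM AmpC reagent; cpd preinc 15 min RT; nitrocefin (800 uM stock) to start; A480 q20 s × 4 min; Activity was normalised to no-enzyme and no-compound control wells.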
Pf growth 96h: inhibits malaria parasite growth, 96 h; P. falciparum luciferase reporter growth, 96 h; Potency, µM (highest dose often 28.7 µM), without a hit: at the top dose activity change, negative = inhibition, hits mostly inhibitors; 320,000 tested, 6.9% active
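Luminescence readout: decreased luciferase signal marks inhibited growth of reporter-expressing P. falciparum in infected red cells (2% hematocrit, 0.05% parasitemia final), exposed to compound two generations (96 h, 37 C, 5% CO2).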
HCV inhibitor: HCV inhibition. Potency, µM (titrated, usually from 41.8 µM), without a hit: top-dose activity change, negative = inhibition, most hits filed as inhibitors. 340,000 tested, 3.4% active. Huh7.5.1 HCVcc-Cre infection, luciferase reporter, 44 h
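Seed cells (1,000/well) for 4 h; treat with compound and infect with HCVcc-Cre, moi about 0.5. Incubate 44 h, then detect luciferase activity.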
* = called active by the depositor; ? = inconclusive; / = no result given; [ ] = remark or other dose. Calls follow the shape of the dose curve; as a rule, active = well fitted curve in the direction sought with a large enough effect; inconclusive = small, poorly fitted or top-dose-only effect, or another doubt; inactive = no such curve, though single readings can be large; an effect the other way counts as inactive or inconclusive. Unless noted, % is scaled to controls: 0 for no effect and ±100 for the full control effect; potency is read from the fitted curve at half-maximal effect.

SMILES	AMA1 RON2 block	Pf growth 48h	AmpC detergent	AmpC no deterg	Pf growth 96h	HCV inhibitor
COc1ccc(CNC(=O)c2ccc(-c3nc(CSc4ccc(C)cc4)c(C)o3)cc2)cc1OC	/	/	-4%	/	/	/
Cc1cc(C)cc(NC(=O)CSc2nc(=O)[nH]c3c2CCC3)c1	/	/	8%	/	/	/
CCC(C)NC(=O)c1c(C)oc2nc(C)nc(N3CCOCC3)c12 (stereo unspecified)	/	/	23%	/	/	/
CCC1CCC2(CC1)NC(=O)N(CC(=O)Nc1cccc(S(=O)(=O)N(C)c3ccccc3)c1)C2=O (stereo unspecified)	0%	?	-11%	-14%	?	8.9µM*
CN(C)CCCN(C(=O)c1ccc(S(=O)(=O)N2CCCC2)cc1)c1nc2ccc(Br)cc2s1	0%	?	-8%	204%	?	?
O=C(Nc1ccc2oc(-c3ccc4ccccc4c3)nc2c1)c1cc(Cl)ccc1Cl	/	/	4%	/	/	/
Cc1ccc(N2C(=O)CN(Cc3sccc3C)C2=S)cc1C	-15%	12µM*	-3%	-35%	-10%	-4%
CCOC(=O)c1c(NC(=O)CN2CCCCC2)sc(C)c1C	-3%	-19%	7%	0%	-7%	-24%
O=C(Nc1cccc(C2=NCCN2)c1)Nc1cccc(C2=NCCN2)c1	1%	1.7µM*	/	/	1.2µM*	-60%
COc1cc(NC(=O)CSc2nc3[nH]ncc3c(=O)n2-c2ccc(Cl)cc2)cc(OC)c1	31%	?	0%	78%	-18%	?
CCCCNc1c(-c2cccc(-c3ccc(OC)cc3)c2)nc2ccc(C)cn12	-8%	3.3µM*	-5%	-2%	3.7µM*	?
CCN(Cc1ccccc1)C(=O)c1cc2c(OC)c(OC)c(OC)cc2[nH]1	-10%	/	?	60%	8.3µM*	-21%
Cc1ccc(NC(=O)CN(C)C(=O)c2cc(-c3ccco3)nc3ccccc23)cc1	-17%	10µM*	1%	-43%	?	?
O=C(Nc1ccc(N2CCCC2)cc1)c1ccc(Br)cc1	-13%	13µM*	?	-24%	0%	-18%
NC(=O)c1ccc(N2CCN(S(=O)(=O)c3ccccc3)CC2)c([N+](=O)[O-])c1	4%	?	-14%	-15%	35%	2.8µM*
O=C(CSc1nc2ccc(NC(=O)CSc3nnnn3Cc3ccccc3)cc2s1)Nc1ccccc1	8%	13µM*	-10%	?	?	-16%
COc1ccc(Br)cc1/C=N/NC(=O)c1ccc(COc2ccc3c(c2)CCC3)o1	3%	?	-1%	-30%	48%	?
CCOC(=O)NCc1ccccc1	9%	17%	-10%	3%	44%	2.8µM*
Cc1ccc(Cl)c2sc(N3CCN(C(=O)C4CC4)CC3)nc12	/	/	1%	/	/	/
Oc1cccc(NC(=S)N=Nc2c(O)[nH]c3ccccc23)c1	46%	11%	10%	-46%	-10%	-1%
O=C(C1CC(=O)N(c2ccc(Cl)cc2)C1)N1CCC(c2nc3ccccc3[nH]2)CC1 (stereo unspecified)	-12%	10µM*	?	42%	?	-12%
Clc1ccc2c(c1)C(c1ccccc1Cl)=NCc1nnc(N3CCN(CCSc4ccccc4)CC3)n1-2	-27%	-7%	-6%	57%	31%	-27%
O=C(COc1ccccc1)Nc1nnc(-c2ccccc2Cl)o1	33%	/	/	/	/	11%
CCc1ccc(NCc2cc3cc4c(cc3n(CC(=O)Nc3cccc(OC)c3)c2=O)OCO4)cc1	/	/	20%	/	/	/
N=c1c2cn[nH]c2nc(SCC(=O)c2ccc(Br)cc2)n1-c1ccc(Br)cc1	1%	148%	-2%	-30%	7.4µM*	3%
SMILES	AMA1 RON2 block	Pf growth 48h	AmpC detergent	AmpC no deterg	Pf growth 96h	HCV inhibitor
Cc1cc(C)c(NC(=O)/C(=C/c2ccccc2)c2ccccc2)c(C)c1	-2%	4.1µM*	-3%	-21%	14%	5%
COc1ccccc1CNC(=O)CCC(=O)N1CCOc2ccc(Cl)cc21	10%	-6%	-6%	44%	?	-25%
CCCCOc1cccc(-c2cc(C(=O)NNC(=S)NCC)c3ccccc3n2)c1	45%	/	?	-46%	12µM*	/
Cc1ccc(-c2csc(=Nc3ccc(F)cc3)n2Cc2ccc3c(c2)OCO3)cc1C	/	/	1%	/	/	/
O=C(COc1ccccc1)Nc1nnc(-c2ccc3c(c2)CCCC3)o1	121%	40%	?	10µM*	67%	11%
Cc1ccc(Nc2nc(NCC3CCCO3)nc(N)c2[N+](=O)[O-])cc1 (stereo unspecified)	-14%	-28%	-3%	-17%	12µM*	?
O=C(NCCCN1CCN(c2ccc(F)cc2)CC1)c1cc2c(Cl)nc3ccccc3c2s1	/	/	-6%	/	/	/
O=C(Nc1ccc(F)cc1F)N1CCC(c2nc3ccccc3o2)CC1	-10%	12%	4%	-2%	110%	-12%
Cc1ccc(Sc2ccc(NC(=O)CCl)cc2)c(C)c1	0%	8.3µM*	3%	-6%	?	?
Cn1cc(Cl)c(C(=O)OCC(=O)c2ccccc2)n1	4%	30%	3%	2%	13µM*	5%
CCOc1ccc(NS(=O)(=O)c2ccc(C(=O)NCC(c3ccc(OC)cc3)N3CCCC3)cc2)cc1 (stereo unspecified)	29%	13µM*	-8%	61%	13µM*	?
CCOc1ccc2oc(=O)cc(CN3CCN(C(=O)c4ccc(OC)c(OC)c4)CC3)c2c1	/	/	13%	/	/	/
NNC(=O)c1ccc(OCC2CC(c3ccc(Cl)cc3)=NO2)cc1 (stereo unspecified)	56%	8.3µM*	7%	-13%	?	?
CCN(CC)CCNC(=O)c1ccc(NC(=O)c2ccc(Cl)c(S(=O)(=O)Nc3ccccc3OC)c2)cc1	/	?	1%	57%	2.3µM*	/
CCOC(=O)C1=NNC(C(=O)c2ccccc2)C1c1ccc(Cl)cc1 (stereo unspecified)	-5%	-28%	-4%	-16%	18%	?
